# Results reported in the supplement of paper PMC6555819.
# What was measured:
# Test in all cases: PBM binding z-score (relative to random genomic background probes); higher = stronger binding; sequences stand for … in GC…GCGATTGACAGCGTAGAATGAAGG
# [1] = system: FXR:RXRa (NR concentration 270 nM, RXRa partner concentration 90 nM)
# Outline: (§1)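 Binding buffer was PBS pH 7.4 with 2% milk, 0.02% Triton X-100, 1 mM DTT, 0.2 mg/mL BSA and 0.4 mg/ml salmon testes DNA. In it, ligand-free nuclear receptor dimers were incubated 1 h on custom Agilent 4×180K protein-binding microarrays carrying double-stranded probes. Antibodies against each partner (one per run) detected binding, and z-scores were calculated against random background probes after regression normalization of scanned fluorescence.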
# [2] = system: LXRa:RXRa (NR concentration 270 nM, RXRa partner concentration 90 nM)
# Outline: as §1
# [3] = system: LXRa homodimer (NR concentration 270 nM)
# Outline: as §1
# [4] = system: LXRb:RXRa (NR concentration 270 nM, RXRa partner concentration 90 nM)
# Outline: as §1
# [5] = system: LXRb homodimer (NR concentration 270 nM)
# Outline: as §1
# [6] = system: PPARa:RXRa (NR concentration 270 nM, RXRa partner concentration 90 nM)
# Outline: as §1
# [7] = system: PPARg:RXRa (NR concentration 180 nM, RXRa partner concentration 90 nM)
# Outline: as §1
# [8] = system: PPARg:RXRa 270nM:90nM, anti-RXR (NR concentration 270 nM, RXRa partner concentration 90 nM)
# Outline: as §1
# [9] = system: PPARg:RXRa 30nM:10nM, anti-RXR (NR concentration 30 nM, RXRa partner concentration 10 nM)
# Outline: as §1
# [10] = system: PPARg:RXRa 90nM:30nM, anti-RXR (NR concentration 90 nM, RXRa partner concentration 30 nM)
# Outline: as §1
# [11] = system: PPARg:RXRa DBDmut IVT, anti-RXR (DBD mutation: RXRa K156A/R161A, NR concentration 270 nM, RXRa partner concentration 90 nM)
# Outline: as §1
# [12] = system: PPARg:RXRa IVT, anti-PPARg (NR concentration 270 nM, RXRa partner concentration 90 nM)
# Outline: as §1
# [13] = system: PPARg DBDmut:RXRa IVT, anti-PPARg (DBD mutation: PPARg1 K132A/R137A, NR concentration 270 nM, RXRa partner concentration 90 nM)
# Outline: as §1
# [14] = system: PPARg DBDmut IVT, anti-PPARg (DBD mutation: PPARg1 K132A/R137A, NR concentration 270 nM)
# Outline: as §1
# [15] = system: PPARg homodimer (NR concentration 180 nM)
# Outline: as §1
# [16] = system: PXR:RXRa (NR concentration 270 nM, RXRa partner concentration 90 nM)
# Outline: as §1
# [17] = system: PXR homodimer (NR concentration 270 nM)
# Outline: as §1
# [18] = system: RARa:RXR (NR concentration 270 nM, RXRa partner concentration 90 nM)
# Outline: as §1
# [19] = system: RARa homodimer (NR concentration 270 nM)
# Outline: as §1
# [20] = system: RARb:RXRa (NR concentration 270 nM, RXRa partner concentration 90 nM)
# Outline: as §1
Sequence,PBM binding z-score [1],PBM binding z-score [2],PBM binding z-score [3],PBM binding z-score [4],PBM binding z-score [5],PBM binding z-score [6],PBM binding z-score [7],PBM binding z-score [8],PBM binding z-score [9],PBM binding z-score [10],PBM binding z-score [11],PBM binding z-score [12],PBM binding z-score [13],PBM binding z-score [14],PBM binding z-score [15],PBM binding z-score [16],PBM binding z-score [17],PBM binding z-score [18],PBM binding z-score [19],PBM binding z-score [20]
CCGACTGTGGCAGAAAGGTTACCATACCATCCGG,0.385,0.528,0.0726,0.75,-0.636,2.16,2.03,3.65,1.73,3.6,0.332,0.812,-0.741,-1.03,0.662,0.984,-0.427,1.47,-0.0301,1.45
ATATGTAGGTTAGATCCGGGTCATTCAGGCTATG,1.55,2.3,0.843,1.99,0.185,3.74,4.17,3.71,1.53,2.86,6.3,6.32,1.34,0.983,1.65,3.1,1.25,3.08,1.01,2.03
TCATATAGGTAAAGTTGAAAGTCGAACGATATGA,0.231,0.886,-0.186,0.68,-0.123,2.11,1.9,3.23,3.72,3.52,3.68,2.66,1.6,1.18,0.5,0.661,0.0596,0.908,0.307,1.08
ACTAGTTGGTCAGCTGAGGTCACAAACAATTCGG,2.51,2.67,2.22,3.43,0.432,3.72,1.41,2.05,0.167,1.14,1.09,2.67,-0.0448,0.681,2.75,5.42,1.38,4.65,1.05,3.53
CGTCCAAGGTCAATGCTAAGTCAGTGAAAGCATT,6.87,4.59,0.722,3.58,0.637,4.73,3.59,4.12,0.983,2.55,2.98,3.34,0.647,-0.584,2.4,3.51,0.823,4.32,0.642,5.01
CCAGACAGGTGAGAAAGTAACTCAGCCTCGATTA,-0.0524,0.0409,0.0347,0.0309,-0.167,0.206,0.1,-0.203,-0.427,-0.273,0.811,0.252,-0.222,-0.131,0.452,-0.35,0.307,0.117,0.86,0.141
CAAATTAGGTCACAGAGGTCAAAGTCCGTGCGTA,7.48,6.57,7.83,6.26,2.94,6.44,9.76,8.05,6.42,8.29,8.01,8.49,2.82,1.45,5.32,6.74,11.4,7.4,3.41,5.27
CCTTACGGGTCACTCCAGGTTAGAGCATCGGAGT,4.5,6.91,0.78,4.42,0.148,4.23,3.19,3.7,0.828,2.54,2.67,3.37,-0.182,-0.0184,1.58,4.28,0.36,3.52,0.0194,3.64
CCTACTGGGCCATCAGGTTATTGATATCAACGTT,0.0751,-0.156,0.178,0.293,-0.502,0.918,1.23,1.98,0.473,1.4,4.67,4.48,0.284,0.0128,0.249,-0.153,-0.0218,-0.124,0.0589,0.589
GGAACGAGGGCAAAGTTGATAGCGTCTGTCGACG,1.43,1.07,-0.457,0.901,-0.56,4.27,7.58,7.44,6.55,7.74,4.61,4.26,0.324,-0.0322,0.905,1.2,-0.0837,1.7,-0.604,2.48
CCTAGTTGGTCAAGGTCACACAGGCTATAGGTAC,4.41,4.07,1.88,3.56,0.583,4.31,3.32,3.88,1.62,2.62,2.08,3.64,0.89,0.538,3.81,4.67,3.92,4.96,2.03,4.34
TTACCAAGGTGAAGGTCGTCGATCCCTCTGTAGA,1.32,1.01,-0.48,1.09,-0.788,2.6,3.62,4.16,2.47,4.28,1.94,3.33,0.0568,0.108,0.887,1.24,-0.288,1.64,-0.604,2.36
CGTCCAAGGTCAGCAGGTCAGTGCAAGCGACGTG,5.87,3.79,0.73,2.8,-0.131,4.86,4.09,4.53,1.16,2.98,3.15,3.71,-0.109,-0.869,3.88,3.68,0.651,4.87,0.357,5.27
ACTAGTTGGTCAGATGAGGTCACACACAATTCGG,3.83,3.41,2.89,3.36,0.869,3.74,2.28,2.43,0.846,1.63,1.63,2.78,1.26,1.93,3.45,5.55,2.21,4.72,2.3,3.3
CGTCCAAGGTCAGGAGGTCAGTGAAAGCGACGTG,6.23,4.55,1.15,3.64,-0.0727,5.43,4.93,5.41,1.89,4.06,2.95,3.93,-0.53,-1.29,5.26,4.65,1.1,6.11,1.5,5.52
TCATATAGGTAAGAGGTGAAAGTCGGTGTGGTAA,1.83,1.71,0.368,1.64,-0.0245,4.31,7.08,7.24,6.37,7.94,4.67,4.43,1.44,0.671,1.73,1.31,0.509,2,1.54,1.44
CTCGAATGGTCGTGCTCAGGTGAGTATACCAAAC,-0.179,-0.419,-0.51,-0.227,-0.231,-0.0651,-0.329,-0.395,-0.488,-0.372,-0.307,0.137,-1.36,0.0362,-1,-0.335,-0.382,0.107,0.169,0.0892
AGTCAAAGTTCATCTAGGTGACGTAAGATATGCT,6.84,5.85,5.06,3.69,1.52,4.98,7.01,6.36,3.53,5.48,1.67,4.74,1.64,1.41,3.65,4.98,6.85,3.75,1.44,4.8
ACTATTAGCTGACTTAGGGCAACCGATACGACGC,0.00773,-0.128,0.194,-0.149,0.546,-0.0754,0.886,0.11,-0.102,0.0192,0.43,0.75,1.05,1.38,0.825,-0.173,-0.168,0.142,1.14,0.676
GTACCAAGGTGAATAGGCCGTTGATGAGTAGGCG,0.0834,0.126,-0.456,-0.22,-0.582,1.08,0.806,0.724,-0.00292,0.38,1.64,2.14,-0.316,-0.431,0.326,0.0653,-0.287,0.238,0.218,1.36
TTACCAAGGTGAAGGTCGTTCATCCCTCTGTAGA,1.75,2.56,0.0622,1.51,-0.519,2.77,3.06,4.13,2.5,3.8,1.8,3.39,-0.313,0.687,0.597,1.9,0.214,1.55,-0.144,2.54
GCTCGGAGGACAAGGTCAGCGCTTTGTCCGTAGA,2.42,2.15,-0.539,1.88,-0.677,2.94,0.785,2.1,-0.477,0.958,0.29,1.07,-1.37,-1.53,1.12,2.18,-0.34,2.68,-0.859,3.88
CGAACTAGGTCATTGAGAGGACAGTGAATAGTAA,3.94,2.78,0.422,1.87,-0.333,4.37,7.29,5.99,3.89,5.45,7.95,7.8,1.23,0.676,2.27,2.36,0.174,3.08,-0.238,3.74
CCTCGGAGGACAACAGGAGGACAGAGCTGCCAGA,0.107,0.0624,-0.1,-0.555,-1.29,-0.58,0.442,-0.396,-0.625,-0.907,-0.583,-0.273,-0.847,-1.93,-0.324,-0.247,-0.0933,-0.0397,-0.0805,1.09
ACTAGATGGTCAGCTGAGGTCACACACAATTCGG,4.73,3.89,2.33,3.48,0.584,3.6,1.95,2.13,0.736,1.61,0.982,2.14,1.06,0.428,2.89,5.58,1.53,4.43,1.34,3.75
CGTCCAAGGTCAGCAGGTCAATGAAAGCGACGTG,6.32,4.32,0.919,3.56,-0.0922,5.37,5.19,5.03,1.33,3.38,3.22,3.95,-0.262,-0.753,2.98,4.21,0.593,5.49,0.0185,5.24
TCTTGTAGATCAATAGACGTTAAGAAAGTGCGCT,0.594,0.28,-0.214,0.165,0.106,0.212,-0.0755,1.51,2.76,2.26,1.93,0.361,0.093,1.4,-0.0841,0.0599,-0.0185,0.0974,0.424,-0.173
GAGACAGGGTCAGCTAGAGGCCAGAGTATGGAAA,4.45,2.53,-0.421,2.21,-1.18,4.46,2.91,2.82,0.35,1.21,0.507,1.1,-0.524,-0.747,3.57,3.34,0.373,4.73,0.0826,4.09
GGAACGAGGGCATTCGAATTGATAGCATGGCGAT,0.807,0.373,-0.335,0.239,-0.211,1.31,1.15,1.14,0.413,0.651,3.02,2.16,-0.249,-0.176,-0.045,0.719,0.241,0.841,-0.483,1.9
